Results as given in PubChem BioAssay AID504843 (Broad Institute, 2011).
Out of some 1,200 compounds screened, about 360 (30%) were called active. No rule for the calls is given here. These entries were drawn from the full list. Results with a measured potency or affinity are listed apart.

test: bacterial growth inhibition, dose response, counter-screen, BacTiter-Glo luminescence, cherry-picked samples (AID 504843); conditions: BacTiter-Glo ATP luminescence; series mostly up to 15 µM;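 also: growth measured after 8 h incubation at 30 °C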

SMILES	outcome
O=c1cc(O)nc[nH]1	inactive
CCOc1cc(C(=O)N2CCCN(C)CC2)cc(OCC)c1OCC	inactive
O=C(Cn1cc2c(n1)CCCCC2)N1CCc2ccccc2C1	inactive
COc1ccc(CN(C(=O)/C=C/c2ccccc2Cl)C2CCS(=O)(=O)C2)cc1 (stereo unspecified)	inactive
Cn1c(-c2ccccc2)cnc1SCc1nc2ccccc2c(=O)[nH]1	inactive
CCOC(=O)c1c(NC(=O)CSc2n[nH]c(CNc3ccccc3)n2)sc(C)c1C	inactive
Cc1nn2c(COc3ccc(NC(=O)c4ccccc4Cl)cc3)nnc2c2ccccc12	inactive
COc1ccc(NC(=O)c2ccc(Oc3ncccn3)cc2)cc1	inactive
COc1ccc(NC(=O)Cn2ncc(Cl)c(Cl)c2=O)cc1S(=O)(=O)N1CCOCC1	inactive
CCn1ccnc1CN(C)C(=O)c1cc(COc2ccc(Cl)cc2OC)on1	inactive
CCN(CC(=O)NCc1ccc(F)cc1)CC(=O)Nc1ccc(S(=O)(=O)N2CCCC2)cc1	inactive
COc1ccccc1OCCNC(=O)Cc1ccc(S(=O)(=O)N2CCOCC2)s1	inactive
O=C(CSc1nc(O)c(Cc2ccccc2F)c(=O)[nH]1)N1CCCCCC1	inactive
COc1ccc(-c2csc(NC(=O)C3COc4ccccc4O3)n2)cc1OC (stereo unspecified)	inactive
COc1ccc2c(c1)c(C(O)CN1CCC(Cc3ccccc3)CC1)c(C)n2C (stereo unspecified)	inactive
O=C(CN1CCN(c2ccc(O)cc2)CC1)Nc1ccc2c(c1)OCCO2	inactive
Cc1c(Nc2ncnc3c2cnn3-c2ccccc2)c(=O)n(-c2ccccc2)n1C	inactive
COc1ccc(S(=O)(=O)N2CCOCC2)cc1NC(=O)c1ccc2c(c1)OCO2	inactive
CCOc1ccc(S(=O)(=O)N2CCCCC2)cc1NC(=O)CN1C(=O)NC(CC)(c2ccccc2)C1=O (stereo unspecified)	inactive
Cc1cc(C)c(C(N)=O)c(Nc2ccc3c(c2)OCCO3)n1	inactive
CCN(CC)CCn1c(=N)n(CC(O)COc2cccc(C)c2)c2ccccc21 (stereo unspecified)	inactive
Cc1ccc(CC(=O)NCCS(=O)c2ccc(Cl)cc2)cc1 (stereo unspecified)	inactive

SMILES	outcome
O=C(CN1CCN(Cc2ccc(Cl)cc2)CC1)N/N=C/c1c[nH]c2ccccc12	inactive
CCOC(=O)[C@H]1[C@H]2COc3ccc(OC)cc3[C@H]2N2C(=O)CN(Cc3ccccc3)C(=O)[C@@]12C	inactive
O=C(CSc1nccc(=O)[nH]1)c1cc2ccccc2o1	inactive
Cc1ccc(S(=O)(=O)N2CCOCC2)cc1NC(=O)c1cc2ccccc2oc1=O	inactive
CC(O/N=C/c1ccc(OC(F)F)cc1)C(=O)Nc1cccc(S(=O)(=O)N2CCOCC2)c1 (stereo unspecified)	inactive
COc1ccc(N2CCN(C3CC(=O)N(c4ccc5c(c4)OCCO5)C3=O)CC2)cc1 (stereo unspecified)	inactive
CCOC(=O)C1=C(C)Nc2ncnn2C1c1cc(Br)ccc1F (stereo unspecified)	inactive
COC(=O)c1ccc(NC(=O)N2CCC(O)(c3cccnc3)CC2)cc1	inactive
CC(=O)Nc1sc(NC(=O)c2ccccc2)nc1-c1cccs1	inactive
Cc1ccc(C(=O)Nc2nc(C)c(C(=O)Nc3ccc4c(c3)CCC4)s2)cc1	inactive
CCCN(C(=O)Cn1c(C(F)(F)F)nc2ccccc21)C1CCS(=O)(=O)C1 (stereo unspecified)	inactive
CC(C)=CCC/C(C)=C/CNC(=O)C[C@H]1C[C@H](C(=O)N2CCOCC2)[C@@]2(C)c3[nH]c4ccc(Cl)cc4c3CCN2C1=O	inactive
CC(=O)CSc1ncnc2sc3c(c12)CCC(C)C3 (stereo unspecified)	inactive
CCOC(=O)Cc1c[nH]c2ccc([N+](=O)[O-])cc12	inactive
CCOCCCNC(=O)c1ccc(Cn2c(=S)[nH]c3c([nH]c4ccc(OC)cc43)c2=O)cc1	inactive
O=C(NCc1ccccc1)c1ccc(F)c(F)c1	inactive
O=C(Nc1ccccc1Oc1ccccc1)c1ccc(Br)o1	inactive
O=C(N/C(=C/c1ccccc1)C(=O)N1CCCCC1)c1ccc(Br)o1	inactive
CN(CC(=O)NCc1cccnc1)S(=O)(=O)c1ccccc1	inactive
O=C(CSc1ncnc2nc[nH]c12)c1ccc2ccccc2c1	inactive
O=C1NC(=O)C(c2ccccc2)(c2ccccc2)N1	inactive
CCN(CC)CC(=O)Nc1ccc(C)cc1C(=O)c1ccccc1	inactive

SMILES	outcome
COc1cc(OC)cc(C(=O)N(CN2CCCC2=O)c2ccccc2OC)c1	inactive
CC(C)(C)NC(=O)C[C@H]1C[C@H](C(=O)N2CCOCC2)[C@@]2(CCC3CCCC3)c3[nH]c4cc(-c5ccco5)ccc4c3CCN2C1=O	inactive
CC(C)[C@@H](C(=O)N1CCNCC1)n1cc(CCO)nn1	inactive
Cc1nc(N)nc(Cl)c1Cc1ccc(Cl)cc1	inactive
COc1cccc(COC(=O)C2CC(=O)N(Cc3ccco3)C2)c1OC (stereo unspecified)	inactive
CC(NC(=O)Nc1nccs1)(C(F)(F)F)C(F)(F)F	inactive
NC(=O)c1ccccc1NC(=O)COc1ccc2c(c1)OCO2	inactive
COC(=O)c1cnc(NNS(=O)(=O)c2ccc(C(F)(F)F)cc2)nc1C(F)(F)F	inactive
COCn1c(-c2cccc(Br)c2)nc2ccccc21	inactive
CNC(=O)C1CCN(S(=O)(=O)c2c(C)noc2/C=C/c2cccc(OC)c2)CC1	inactive
O=C(c1ccc2nc[nH]c2c1)N1CCN(c2ncc(C(F)(F)F)cc2Cl)CC1	inactive
Cc1ccc(NC(=O)c2cccs2)cc1S(=O)(=O)Nc1cccc(Cl)c1	inactive
O=C1c2ccccc2CC1Sc1nnc(-c2ccncc2)o1 (stereo unspecified)	inactive
CC1=CC(=O)[C@@H](O)[C@@H](c2ccccc2Br)N1C	inactive
COc1ccc(NC(=O)CC2(CC(=O)O)CCCC2)cn1	inactive
COc1ccc2[nH]c(C(=O)N(C)c3ccc(F)cc3F)cc2c1	inactive
COc1cccc(NC(=O)CSc2nc3ccccc3c(=O)n2CCCC(=O)NCC2CCCO2)c1 (stereo unspecified)	inactive
O=C(CSc1cn(CCNC(=O)c2c(F)cccc2F)c2ccccc12)NCC1CCCO1 (stereo unspecified)	inactive
C=CCn1c(C)cc(C(=O)CSc2nnc3c(Cl)cc(Cl)cn23)c1C	inactive
CCN(C1CCS(=O)(=O)C1)S(=O)(=O)c1cc(C)ccc1C (stereo unspecified)	inactive
Fc1ccc(-n2c(-c3ccc4ccccc4n3)n[nH]c2=S)cc1Cl	inactive
C=CCOc1cccc(C(=O)N2CCCC(CCC(=O)NCc3ccccc3F)C2)c1 (stereo unspecified)	inactive
